# From PubChem BioAssay (EPA / NIEHS)
# Records with an inconclusive call do not appear. Calls of active or inactive are those of the source. How the source made its calls, unless noted: active means hit-call score of the fitted dose curve at least 0.9, where 1 is the maximum; inconclusive means response in the unintended direction; inactive means score below 0.9.
# Experiments:
# [1] = Tanguay_ZF_120hpf_CIRC_legacy: (Legacy) Oregon State University Tanguay Lab 120 Hour Post-fertilization zebrafish Assay for Circulatory Malformation (AID 2283651)
# Outline: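 Static exposure, 6–120 hpf, 28C, sealed and dark; one dechorionated 5D embryo/well; DMSO 0.64% v/v final. Binary circulation endpoint by brightfield; dead embryos not scored.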
# [2] = Tanguay_ZF_120hpf_NC_legacy: (Legacy) Oregon State University Tanguay Lab 120 Hour Post-fertilization zebrafish Assay for Notochord and Tail Malformation (AID 2283656)
# Outline: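 Binary notochord-distortion calls, made by brightfield inspection, form the read-out; activity is fitted in the positive direction against DMSO. Exposure ran statically from 6 to 120 hpf at 28C with 0.64% DMSO.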
# [3] = Tanguay_ZF_120hpf_TR_legacy: (Legacy) Oregon State University Tanguay Lab 120 Hour Post-fertilization zebrafish Assay for Touch Response (AID 2283667)
# Outline: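 Binary touch-response call at 120 hpf, analysed as gain of signal versus DMSO baseline. Wild-type 5D larvae, static exposure at 28C, 0.64% DMSO final; 5uM trimethyltin chloride as positive control.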
# [4] = Tanguay_ZF_120hpf_ActivityScore_legacy: (Legacy) Oregon State University Tanguay Lab 120 Hour Post-fertilization zebrafish Assay Score for Activity (AID 2283742)
# Outline: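 Dechorionated 5D embryos, one per well, static exposure 6–120 hpf, 28C, sealed and dark; final DMSO 0.64% (vol/vol). Brightfield binary scoring of mortality plus 18 endpoints; gain-of-signal fit versus DMSO baseline.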
# [5] = Tanguay_ZF_120hpf_SWIM_legacy: (Legacy) Oregon State University Tanguay Lab 120 Hour Post-fertilization zebrafish Assay for Swim Bladder Malformation (AID 2283654);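 further: swim bladder malformation in each larva scored yes or no under brightfield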
# Outline: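 Tropical 5D embryos dechorionated at 4 hpf; 1 embryo/well from 6 hpf; static, sealed, dark exposure at 28C until 120 hpf; final DMSO 0.64%; 5uM trimethyltin chloride positive control; swim bladder defect recorded yes/no; dead embryos not scored.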
# [6] = CCTE_Padilla_ZF_144hpf_TERATOSCORE: (Legacy) CCTE's 144 Hour Post-fertilization zebrafish Assay Teratoscore, Padilla Lab (AID 2283679; active means hit-call score of the fitted dose curve at least 0.9, where 1 is the maximum; inactive means score below 0.9;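 on AC50: zebrafish embryos with chorions exposed by immersion from 6-8 hpf to 5 dpf with daily renewal; teratogenicity score from eye scoring of death hatching and malformations at 144 hpf; higher score means more developmental defects relative to DMSO baseline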)
# Outline: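 Larvae scored by eye at 144 hpf for death, hatching and malformations after a day in clean Hanks'. Before that, daily-renewed exposure at 80 uM (0.4% DMSO, 26C) from roughly 6-8 hpf through 5 dpf, 4 embryos per chemical.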
# [7] = CCTE_Simmons_CellTiterGLO_HEK293T: Viability Assessment in CCTE's Assays for Thyroperoxidase (TPO) Inhibition, Simmons Lab (AID 2283665);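 on AC50: cells exposed to compound for 24 h before readout; actives reduce ATP signal below DMSO vehicle meaning cytotoxicity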
# Outline: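 Luminescent ATP readout (CellTiter-Glo, 20 min at room temperature) after 24 hr exposure of HEK293T cells to 5 nM–87.5 uM final compound; signal loss relative to DMSO vehicle indicated cytotoxicity; dichlone titrated as positive control.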
# [8] = test system: Thyroperoxidase (TPO), gene 445522; test: CCTE_Simmons_GUA_TPO: CCTE's Guaiacol Assay for Thyroperoxidase (TPO) Inhibition, Simmons Lab (AID 2283750)
# Outline: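 Porcine thyroid microsomes (25 ug) in 200mM potassium phosphate, preincubated 30 s at 37C with compound (8 concentrations, 5 nM–87.5 uM) and 35mM guaiacol; 1mM H2O2 starts reaction. Absorbance change at 450nm over first 80 s; loss of signal versus DMSO, three replicates.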
# [9] = CEETOX_H295R_MTT_cell_viability: Viability Assessment in the CeeTox HT-H295R MTT Assay (AID 2283718; active means hit-call score of the fitted dose curve at least 0.9, where 1 is the maximum; inactive means score below 0.9;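 on AC50: curve fitted both ways so AC50 may mark viability loss or gain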)
# Outline: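 Human H295R adrenal cells, prestimulated 48 h with 10 uM forskolin, were exposed 48 h to chemicals in 0.1% DMSO. Viability was measured in the same wells by MTT (0.5 mg/ml, 4 h, 37 C), absorbance 570/650 nm, as percent of controls.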
# [10] = Tanguay_ZF_120hpf_TRUN_legacy: (Legacy) Oregon State University Tanguay Lab 120 Hour Post-fertilization zebrafish Assay for Truncated Body (AID 2283655)
# Outline: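 Whole-embryo zebrafish screen: dechorionated 5D embryos, static exposure 6–120 hpf, 28C, sealed foil-covered plates, 0.64% DMSO. Binary truncation call; gain of signal versus DMSO baseline.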
# [11] = test system: Thyroperoxidase (TPO), gene 54314; test: CCTE_Simmons_AUR_rTPO: CCTE's Amplex UltraRed Assay for Thyroperoxidase (TPO) Inhibition, Simmons Lab (AID 2283662);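 further: potency for loss of signal meaning inhibition of peroxidase activity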
# Outline: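 Cell-free peroxidase activity assay using rat thyroid gland microsomes with excess H2O2 (300 uM) and 25 uM Amplex UltraRed. Compounds tested from 5 nM to 87.5 uM; fluorescence measured after 30 min at 37C, analysed relative to DMSO baseline.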
# [12] = STM_H9_OrnithineISnorm_perc: Stemina devTOX quickPredict H9 human embryonic stem cell (hESC)-based Assay for Ornithine (ORN) Metabolite Biomarker, Normalized (AID 2283712; active means hit-call score of the fitted dose curve at least 0.9, where 1 is the maximum; inactive means score below 0.9;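 further: ornithine released into spent medium during last day measured by mass spectrometry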)
# Outline: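 UPLC-HRMS readout: endogenous ornithine EIC area / 13C-ORN internal standard, then % of 0.1% DMSO median. H9 hESCs (pluripotent), 72h exposure, re-dosed with fresh media q24h; last 24-h spent media, deproteinized in 40% acetonitrile.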
# [13] = STM_H9_CystineISnorm_perc: Stemina devTOX quickPredict H9 human embryonic stem cell (hESC)-based Assay for Cystine (CYSS) Metabolite Biomarker, Normalized (AID 2283713; active means hit-call score of the fitted dose curve at least 0.9, where 1 is the maximum; inactive means score below 0.9)
# Outline: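 UPLC-HRMS read-out: endogenous cystine peak area in spent medium, normalized to isotope-labeled internal standard and to median of 0.1% DMSO controls. Pluripotent H9 cells, 72h exposure, daily medium/compound replenishment; medium from last 24h sampled.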
# [14] = STM_H9_OrnCyssISnorm_ratio: Stemina devTOX quickPredict H9 human embryonic stem cell (hESC)-based Assay for Ornithine (ORN):Cystine (CYSS) Ratio (AID 2283714)
# Outline: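 UPLC-HRMS of spent media: ORN/CYSS ratio of internal-standard-normalized percentages, DMSO (0.1%) baseline. Pluripotent H9 hESCs, 72h exposure, daily re-dosing with fresh media; last 24h media collected.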
# [15] = ArunA_CellTiter_hNC: Viability Assessment in the ArunA Biomedical's Oris Neural Crest (hNC) Cell Migration Assay (AID 2283752)
# Outline: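 hNC cells (H9 ESC-derived), 60,000/well, Matrigel, LIF + bFGF medium; 16 h 37C attachment; 72 h compound in test medium; CellTiter Aqueous One read-out; loss-of-signal vs DMSO baseline.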
structure (smiles),measurement,setting,value
c1nc[nH]n1,outcome,[1],inactive
same,outcome,[2],inactive
same,outcome,[3],inactive
same,outcome,[4],inactive
ClC1=C(Cl)C2(Cl)C3C(Cl)C(Cl)CC3C1(Cl)C2(Cl)Cl (stereo not given),outcome,[5],inactive
same,outcome,[3],inactive
same,AC50,[6],9.16 µM (active)
same,outcome,[4],inactive
[N-]=[N+]=[N-],outcome,[1],inactive
same,outcome,[5],inactive
same,outcome,[2],inactive
same,outcome,[7],inactive
same,outcome,[3],inactive
same,outcome,[6],inactive
same,outcome,[4],inactive
same,AC50,[8],26.5 µM (active)
CCOP(=S)(OCC)SCn1nnc2ccccc2c1=O,outcome,[9],inactive
c1cc2c3c(cccc3c1)CC2,outcome,[1],inactive
same,outcome,[5],inactive
same,outcome,[2],inactive
same,outcome,[3],inactive
same,outcome,[4],inactive
CCCCN(CCCC)N=O,outcome,[5],inactive
same,outcome,[10],inactive
same,outcome,[3],inactive
same,outcome,[4],inactive
CN(C)C(=O)Cl,outcome,[1],inactive
same,outcome,[10],inactive
same,outcome,[2],inactive
same,outcome,[3],inactive
same,outcome,[4],inactive
CCCCc1ccc(O)cc1,AC50,[11],0.51 µM (active)
same,AC50,[7],53.6 µM (active)
same,outcome,[9],inactive
COP(N)(=S)OC,outcome,[9],inactive
CCCCOCCOP(=O)(OCCOCCCC)OCCOCCCC,outcome,[9],inactive
CC(C)Nc1ccc(Nc2ccccc2)cc1,outcome,[9],inactive
CCOP(=S)(OCC)SCS(=O)(=O)CC,outcome,[9],inactive
OCC1CO1 (stereo not given),outcome,[1],inactive
same,outcome,[10],inactive
same,outcome,[3],inactive
same,outcome,[4],inactive
CC(=O)c1ccc(-c2ccccc2)cc1,outcome,[9],inactive
Cc1ccc([N+](=O)[O-])cc1C,outcome,[1],inactive
same,outcome,[10],inactive
same,outcome,[2],inactive
same,outcome,[4],inactive
Nc1ccc([N+](=O)[O-])cc1Cl,outcome,[9],inactive
N#Cc1c(-c2ccc(Cl)cc2)[nH]c(C(F)(F)F)c1Br,AC50,[9],0.289 µM (active)
CCCN(CCC)c1c([N+](=O)[O-])cc(C(C)C)cc1[N+](=O)[O-],outcome,[5],inactive
same,outcome,[10],inactive
same,outcome,[2],inactive
same,outcome,[3],inactive
same,AC50,[6],16.2 µM (active)
same,outcome,[4],inactive
Oc1ccc(I)cc1,outcome,[9],inactive
CCOP(=S)(NC(C)C)Oc1ccccc1C(=O)OC(C)C (stereo not given),outcome,[9],inactive
O=S(=O)(c1ccc(O)cc1)c1ccc(O)cc1,AC50,[11],32 µM (active)
same,outcome,[9],inactive
CCCCC(CC)COP(=O)(Oc1ccccc1)Oc1ccccc1 (stereo not given),outcome,[12],inactive
same,outcome,[13],inactive
same,outcome,[14],inactive
same,outcome,[15],inactive
ClC(Cl)(Cl)c1ccccc1,outcome,[1],inactive
same,outcome,[4],inactive
O=[N+]([O-])c1ccc(Cl)c(Cl)c1,outcome,[1],inactive
same,outcome,[10],inactive
same,outcome,[2],inactive
same,outcome,[3],inactive
same,outcome,[4],inactive
CCCCN(CC)C(=O)SCCC,AC50,[11],6.35 µM (active)
same,AC50,[7],73.1 µM (active)
ClC(Cl)=C(c1ccc(Cl)cc1)c1ccccc1Cl,outcome,[9],inactive
O=P(Oc1ccccc1)(Oc1ccccc1)Oc1ccccc1,outcome,[5],inactive
same,outcome,[10],inactive
same,outcome,[2],inactive
same,outcome,[3],inactive
same,AC50,[6],6.17 µM (active)
same,outcome,[12],inactive
same,outcome,[13],inactive
same,outcome,[9],inactive
same,outcome,[4],inactive
same,outcome,[15],inactive
CO/N=C(/C(=O)OC)c1ccccc1COc1ccccc1C,AC50,[9],5.04 µM (active)
CCOC(=O)c1ccccc1N,outcome,[9],inactive
O=S1(=O)OCC2C(CO1)C1(Cl)C(Cl)=C(Cl)C2(Cl)C1(Cl)Cl (stereo not given),AC50,[11],2.41 µM (active)
same,AC50,[7],28.5 µM (active)
same,outcome,[9],inactive
O=c1ssc(Cl)c1Cl,AC50,[11],24.5 µM (active)
same,AC50,[7],53.8 µM (active)
